m-calpain inh = blocks pig calpain II enzyme activity | purified calpain II, fluorogenic peptide substrate, 30 min | inhibition, % at 16 µM | hit rate 0.37% among 220,000 | AID 1236;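 active = inhibition above about 50%, limit read from the data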
L major viab = inhibitors of Leishmania major promastigote growth. Leishmania major promastigotes, resazurin fluorescence viability. inhibition, % at 10 µM. hit rate 9% among 200,000. AID 1063; in the data active = inhibition above about 50%;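 also: promastigotes grown with compound for 44 hours at 28 °C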
WT yeast gro inh = growth inhibition of WT yeast, mitochondrial fusion screen; mitochondrial fusion phenotypic screen, WT strain; inhibition, % at 10 µM; hit rate 2.1% among 190,000; AID 1362; in the data active = inhibition above about 58%; tested in S. cerevisiae
KCC2 mod = modulates chloride dependent transport by human KCC2. Q9H2X9. hit rate 2.2% among 190,000. KCC2 cells, thallium flux FluoZin-2 fluorescence. B-score of Tl+ flux slope (higher = more flux/activation; lower = inhibition) at 10 µM;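 active = thallium flux slope and its plate-corrected score both differing from the plate sample mean at a set confidence after two filtering rounds, in either direction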;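 also: slope of fluorescence scaled to starting intensity during 10 to 20 s after thallium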
ROMK mod = modulators of human ROMK potassium channel. hit rate 2% among 130,000. B-score at 10 µM. P48048. Tet-inducible ROMK, thallium flux fluorescence; actives lie on both sides;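 active = signal ratio slope over the read window, or its plate-corrected B-score, at least 3 SD from the plate mean, either direction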;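 also: B-score of the F/F0 ratio slope over 7 to 12 s after thallium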
Target sequence (P48048 whole entry, looked up): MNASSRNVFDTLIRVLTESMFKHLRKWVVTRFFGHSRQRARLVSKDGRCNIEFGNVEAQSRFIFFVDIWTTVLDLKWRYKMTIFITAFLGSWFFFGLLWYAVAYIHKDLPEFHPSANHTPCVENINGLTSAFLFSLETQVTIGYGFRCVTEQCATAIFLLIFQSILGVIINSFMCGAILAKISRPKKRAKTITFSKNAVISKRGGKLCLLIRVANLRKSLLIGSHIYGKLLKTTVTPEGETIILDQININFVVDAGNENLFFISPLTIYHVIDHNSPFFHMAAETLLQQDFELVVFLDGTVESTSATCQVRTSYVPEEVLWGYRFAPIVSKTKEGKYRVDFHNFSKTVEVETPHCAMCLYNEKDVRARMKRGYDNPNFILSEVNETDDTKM
The depositor's hits bear a star; i = inactive; · = not tested or not shown. Most compounds without a hit are left out; they make up all but 12% or so of the library.

SMILES | m-calpain inh | L major viab | WT yeast gro inh | KCC2 mod | ROMK mod
C/C(=N\NC(=O)c1ccc(C)cc1C)c1ccc(-n2ccnc2)cc1 | -4 | 79* | -13 | -0.32 | ·
Cc1ccc(S(=O)(=O)Nc2cccc3c2CCCC3)cc1 | 34 | 54* | 37 | -0.9 | -1.4
CCc1cc2c(=O)c(-c3cnn(-c4ccccc4)c3)c(C)oc2cc1OCC(=O)Nc1ccc(F)c(F)c1 | -9 | 53* | 18 | 0.75 | 0.34
CCC(NS(=O)(=O)c1ccc(C)cc1)C(=O)N1CCC2(O)CCCCC2C1 (stereo not given) | 0 | -7 | -54 | -0.015 | ·
Cc1ccc(-c2cc([C@H]3[C@H]4C=CC[C@@H](C)[C@@H]4C(=O)N3Cc3ccccc3)ccc2F)cc1 | 40 | · | · | -0.035 | ·
CC1(c2cc([N+](=O)[O-])cc([N+](=O)[O-])c2)CC(C)(C)N(C(=O)c2ccccc2)c2ccccc21 (stereo not given) | -30 | 98* | 40 | · | ·
C(=N\Nc1nc(N2CCOCC2)nc(N2CCOCC2)n1)/c1ccco1 | 16 | -5 | 19 | · | 0.69
O=C(CN1CCCCC1)Nc1cccc(Oc2ccccc2)c1 | 27 | 5 | -16 | 0.42 | -2.2
CC(Cc1cccs1)NC(=S)Nc1ccc(F)cc1 (stereo not given) | -6 | 51* | 15 | -3.9 | -1.1
CCOc1ccc(C(=O)CCN2CCCCCC2)cc1 | 6 | 100* | -12 | -0.39 | ·
COc1cc(C(=O)NCCC(C)C)ccc1OCc1ccc(Cl)cc1Cl | 22 | 97* | 22 | 0.034 | ·
CC(C)(C)C(=O)COC(=O)c1cc(-c2ccncc2)nc2ccccc12 | -27 | 8 | 53 | -0.96 | -2
COc1ccccc1C(=O)NCC(=O)N/N=C/c1cccc(Cl)c1 | -10 | 18 | 1 | -0.16 | -1.1
Clc1cccc(NCc2nnc(SCc3ccc(Cl)cc3Cl)o2)c1 | 18 | -5 | 62* | 0.072 | ·
Cc1ccccc1C(=O)NC1CCN(CC(=O)NCc2cccs2)CC1 | -5 | -7 | -12 | 0.015 | 0.23
Cc1cc(Cl)ccc1OC(C)C(=O)N1CCCN(C(=O)C(C)Oc2ccc(Cl)cc2C)CC1 (stereo not given) | -102 | 99* | 60* | -1.6 | -0.62
Cc1ccc(CC(=O)O/N=C(\N)c2cccc([N+](=O)[O-])c2)cc1 | 5 | 80* | 47 | -0.44 | ·
COc1ccc(C2(O)CCN(C(=O)Cc3cccnc3)CC2)cc1 | 1 | -6 | 0 | 0.012 | -1
COCCOC(=O)C1=C(C)N(Cc2ccccc2)C(=O)NC1c1ccc(OC)cc1 (stereo not given) | 36 | 3 | 19 | -0.18 | -1
COc1cc(NC(=O)Cc2ccc([N+](=O)[O-])cc2)c(C(=O)O)cc1OC | 13 | -4 | -17 | 0.033 | 0.78
CCOc1ccc(OCCOCCNCCOC)cc1 | 0 | 70* | -1 | 0.11 | 0.18
Nc1nc(-c2ccccc2)c(-c2ccccc2)s1 | 2 | -6 | 3 | 0.013 | -0.14
Cc1ccc(NC2CCCCC2NS(=O)(=O)c2ccc(Cl)cc2)cc1 (stereo not given) | -2 | 6 | -7 | 0.37 | 0.033
O=C1NC2(CCSC2)C(=O)N1CC(=O)N(Cc1ccccc1)C1CCS(=O)(=O)C1 (stereo not given) | 8 | · | · | 1 | -0.039
O=S(=O)(CCN1CCN(C(c2ccccc2)c2ccccc2)CC1)C(F)(F)F | -2 | 35 | -2 | 0.93 | ·
SMILES | m-calpain inh | L major viab | WT yeast gro inh | KCC2 mod | ROMK mod
CC(C)(CNC(=O)c1ccc([N+](=O)[O-])c(Cl)c1)CNC(=O)c1ccc([N+](=O)[O-])c(Cl)c1 | 1 | 88* | 48 | -0.9 | ·
COc1ccc(O)c(N)c1 | -21 | 98* | -12 | 2.3 | ·
CNC(=O)c1nc(C)n(-c2cc(Cl)ccc2Cl)n1 | 8 | -7 | -17 | 1.4 | ·
COc1ccc(/C=N/NC(=O)c2ccoc2C)cc1COc1c(C)cccc1C | -13 | 100* | 88* | -1 | ·
CCCCNC(=O)c1ccc(CS(=O)(=O)c2cccc(C(F)(F)F)c2)o1 | -22 | -5 | -2 | -0.15 | ·
COc1ccc(N2CCN(C(=O)CCCCCn3c(=O)[nH]c4ccsc4c3=O)CC2)cc1 | 15 | 6 | -9 | -0.63 | -1.5
COc1ccc(N(CC(=O)NCc2cccs2)S(=O)(=O)c2c(C)n[nH]c2C)cc1 | 22 | -1 | 8 | · | ·
OC1(c2ccccc2)Cc2cccc[n+]2C1c1ccccc1 (stereo not given) | -13 | · | · | 1.4 | ·
COc1ccccc1/C=C/C(=O)c1ccc(Cl)cc1 | -30 | 86* | 22 | · | ·
COc1ccc(C2SCC(=O)N2c2nc3ccccc3s2)cc1 (stereo not given) | -5 | 10 | 35 | 0.24 | -2.3
Cc1[nH]c2ccccc2c1C(C[N+](=O)[O-])c1ccco1 (stereo not given) | -55 | 14 | -20 | -0.6 | 0.24
O=[N+]([O-])c1ccc(N/N=C\c2ccccc2OCc2ccccc2)cc1 | 14 | 53* | -4 | 0.66 | -0.24
CN1C2CCC1/C(=C\c1ccc(F)cc1)C(=O)/C2=C/c1ccc(F)cc1 | 27 | 75* | -25 | 0.55 | -0.34
CCOC(=O)C1(Cc2cccc(OC)c2)CCN(Cc2cccc3c2OCO3)CC1 | -12 | 54* | 16 | 0.14 | -0.55
COc1ccccc1N1CCN(C(=O)C(Sc2ccccc2)c2ccccc2)CC1 (stereo not given) | -1 | 81* | 30 | -1 | ·
O=C(CCn1cnnn1)Nc1ccccc1 | -9 | -7 | 5 | 0.64 | -0.061
COc1ccc(OC)c(/C=C/C(=O)c2ccc(Cl)cc2)c1 | -5 | 100* | -15 | · | ·
COc1ccccc1Cn1c(=O)c2ccccc2n2c(SCc3csc(C)n3)nnc12 | -6 | 5 | 17 | -0.0012 | ·
CCOC(=O)N1CCN(CC(O)COC2CC(C)CC(C)(C)C2)CC1 (stereo not given) | 16 | 93* | 33 | 0.36 | ·
O=C1c2ccccc2-c2onc3ccc(NCc4ccco4)c1c23 | -8 | -2 | 66* | i | ·
CCCCCCCCCCn1c2c(c(=N)c3c1CCC3)CCC2 | 54* | 100* | 3 | 0.59 | ·
CCN1CCN(c2cc(C)c3cc(NC(=O)c4cccc(OC)c4)ccc3n2)CC1 | 9 | · | · | 0.56 | ·
CN1N=C2c3ccccc3CCCC2C1c1ccc(F)cc1 (stereo not given) | 19 | · | · | 0.058 | ·
COc1ccccc1N(CCN1C(=O)c2cccc3cccc(c23)C1=O)C(=O)c1ccncc1 | 19 | 2 | 10 | 1.2 | -0.25
CCCCn1c(/C=N/Nc2nc3ccccc3[nH]2)nc2ccccc21 | 1 | 100* | 28 | -0.16 | ·
SMILES | m-calpain inh | L major viab | WT yeast gro inh | KCC2 mod | ROMK mod
CN1CCN(C(=O)C23CC4CC(C)(CC(C)(C4)C2)C3)CC1 | -10 | · | · | 0.52 | 0.41
CC(=O)Nc1ccc(C(=O)N/N=C/c2cc(Br)cc(Br)c2O)cc1 | 3 | 25 | -3 | 0.46 | 1.3
Cc1c(CN2CCc3c([nH]c4ccccc34)C2C2CCCCC2)cnn1C (stereo not given) | -36 | 24 | 10 | · | -0.56
COc1ccc(Nc2nc3ccccc3c(=O)s2)c(OC)c1 | 5 | -1 | -13 | 0.54 | 0.035
COc1ccc(OC)c(/C(O)=C/C(=O)C(=O)Nc2cc(C)cc(C)c2)c1 | -114 | 35 | 10 | 1.2 | -0.34
CC(Sc1ccc2ccccc2c1)C(=O)NC(N)=O (stereo not given) | 18 | 5 | -11 | 0.54 | ·
